Rows were chosen to be rich in hits. Some 19% of all compounds tested hit in one or more screens of this group.
TDP1 cell noCPT – qHTS for Inhibitors of human tyrosyl-DNA phosphodiesterase 1 (TDP1): qHTS in cells in absence of CPT; DT40 Tdp1-/- hTDP1 cells, no CPT, ATP luminescence, 48 h; Potency, µM (titrated, usually from 46.2 µM), for the others: at the top dose activity change, negative = growth inhibition, most hits filed as inhibitors; 420,000 tested, 15% active; also: nearly all actives have a fitted effect of over 55% in size
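Chicken DT40 Tdp1-/- cells stably complemented with human TDP1 were seeded at 400 cells/well with DMSO in place of 20 nM camptothecin. After compound pinning, cells grew at least 48 hr at 37 °C; viability read by CellTiter-Glo luminescence.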
KB-V1 MDR tox – kills drug-selected multidrug resistant KB-V1 cells; 400,000 tested, 3.4% active; KB-V1 MDR cells viability, CellTiter-Glo, 72 h; Potency, µM (highest dose often 46.1 µM), most hits filed as cytotoxic; also: nearly all actives have a fitted effect of over 60% in size
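Luminescent ATP read-out (CellTiter-Glo, 10 min) measures survival of drug-selected KB-V1 MDR cells after 72 h, 37 degrees C compound exposure. Medium: phenol-red-free DMEM, 10% FBS. Values from fitted concentration-response curves.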
HT1080 IDH1KD tx – HT-1080 IDH1 knockdown cell toxicity (counter line) | 360,000 tested, 2% active | HT-1080 IDH1 knockdown viability, ATP luminescence, 48 h | Potency, µM (series often up to 46.1 µM), without a hit: top-dose activity, negative = toxicity, usual class: cytotoxic;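 also: 0% = DMSO wells and -100% = cell-free medium wells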
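CellTiter-Glo luminescence after 48 h compound exposure at 37 degrees C of IDH1-knockdown HT-1080 cells in 5% FBS RPMI. %Activity scaled between DMSO wells and cell-free media wells, with curves fitted and assigned curve classes.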
HT1080NT lethal – kills 2HG-producing HT-1080-NT fibrosarcoma cells | HT-1080-NT fibrosarcoma viability, CellTiter-Glo ATP luminescence, 48 h | Potency, µM (top dose mostly 46.1 µM), without a hit: top-dose activity, negative = less viability, most hits filed as cytotoxic | 360,000 tested, 1.6% active | AID 686970;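 also: NT is the 2HG producing partner of a matched IDH1 knockdown line; 0% = DMSO-treated cells and -100% = media-only wells without cells; nearly all actives have a fitted effect of over 55% in size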
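Luminescent CellTiter-Glo readout after 48 hours of compound exposure at 37 degrees C defined viability of HT-1080-NT cells. Activity was normalized to DMSO wells and cell-free media wells; concentration-response curves were fitted and assigned curve classes.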
KB-3-1 cytotox – kills parental KB-3-1 adenocarcinoma cells. KB-3-1 viability, CellTiter-Glo ATP luminescence, 72 h. Potency, µM (doses to about 46.1 µM), hits mostly cytotoxic. 400,000 tested, 1.4% active; also: nearly all actives have a fitted effect of over 60% in size
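72 h, 37 °C compound treatment of KB-3-1 parental cells; CellTiter-Glo added, 10 min, luminescence read. Data corrected against DMSO-only plates and normalized before curve fitting.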
DT40 TDP1 CPT – growth inhibition of DT40 Tdp1-/-;hTDP1 cells with camptothecin (screen for TDP1 inhibitors); chicken DT40 Tdp1-/-;hTDP1 cells + 20 nM CPT, ATP luminescence, 48 h; Potency, µM (highest dose often 46.2 µM), without a hit: at the top dose activity change, negative = growth inhibition, usual class: inhibitors; 420,000 tested, 12% active; also: nearly all actives have a fitted effect of over 55% in size
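Chicken DT40 Tdp1-/- cells complemented with human TDP1, 400 cells/well, exposed to compounds plus 20 nM camptothecin for at least 48 h at 37 C; viability read as ATP content by CellTiter-Glo luminescence.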
Active calls of the source: *; i = inactive; ? = inconclusive; . = no result given. Calls follow the shape of the dose curve; as a rule, active = well fitted curve in the direction sought with a large enough effect; inconclusive = small, poorly fitted or top-dose-only effect, or another doubt; inactive = no such curve, though single readings can be large; an effect the other way counts as inactive or inconclusive. Unless noted, % is scaled to controls: 0 for no effect and ±100 for the full control effect; potency is read from the fitted curve at half-maximal effect.

SMILES	TDP1 cell noCPT	KB-V1 MDR tox	HT1080 IDH1KD tx	HT1080NT lethal	KB-3-1 cytotox	DT40 TDP1 CPT
C#C[C@@]1(O)CCC2C3CCC4=C/C(=N/OCC(=O)NC(C(=O)NC(CC(C)C)C(=O)O)C(C)C)CC[C@]4(C)C3CC[C@@]21C (stereo not given in full)	21.1%	?	-2.3%	-1.7%	i	-10.4%
Cc1ccc(S(=O)(=O)N(C)C[C@H]2Oc3cc(Br)ccc3S(=O)(=O)N([C@H](C)CO)C[C@@H]2C)cc1	9.1%	?	0.5%	7.5%	i	11.6%
Cn1c(=O)c2c(nc(SCc3ccccc3)n2Cc2ccc(Cl)cc2)n(C)c1=O	?	i	-14.5%	1.0%	i	?
Cn1cccc1-c1cccnc1	-1.5%	.	.	.	.	-7.8%
O=[N+]([O-])c1cc(F)c(N2CCCCCC2)cc1N1CCNCC1	?	?	2.8%	-6.3%	i	16.4µM*
O=NN(CCF)C(=O)NC1CCC(=O)NC1=O (stereo not given)	-19.0%	i	2.5%	12.5%	.	-24.9%
Cc1nc2cc(F)ccc2n1C1CCN(Cc2nnnn2CCc2ccccc2)CC1	?	11.6µM*	-17.0%	-22.8%	i	16.4µM*
CCN(CC)C(=O)c1ccc(NC(=O)CCn2nc(-c3ccc(C)cc3)c3ccccc3c2=O)cc1	14.6µM*	.	.	.	.	18.4µM*
O=C(Nc1ccc(C(=O)O)cc1)Oc1ccc(N(CCCl)CCCl)cc1	0.731µM*	i	-18.1%	-3.4%	i	0.411µM*
C[C@@H]1CN([C@@H](C)CO)C(=O)CCCn2nncc2CO[C@H]1CN(C)C(=O)Oc1ccc2ccccc2c1	-1.0%	?	-0.2%	-4.5%	i	-16.4%
C[C@]12CC[C@H]3[C@@H](CCC4=C(Cl)C(=O)CC[C@@]43C)[C@@H]1CC[C@@H]2O	?	.	.	.	.	-7.8%
CC(O)C1C=CC=CC(=O)OC2CC3OC4C5OC5(C)CCC4(COC(=O)C4OC4(C)C(O)CO1)C2(C)C31CO1 (stereo not given)	0.0517µM*	10.3µM*	.	?	0.206µM*	0.0517µM*
Cc1cccc(N(C)S(=O)(=O)c2cc(-c3cnc(C4CC4)o3)ccc2C)c1	23.1µM*	i	.	.	i	16.4µM*
Cc1ccc(NC(=O)COc2ccc(-c3nn(C)c(=O)c4ccccc34)cc2)c(C)c1	13µM*	.	.	.	.	16.4µM*
C[N+](C)(C)CC#CCOC(=O)Nc1cccc(Cl)c1	?	i	1.8%	9.1%	i	?
Cc1ccc(-n2c(O)c(/C=N/c3ncc(Br)cc3Br)c(=O)[nH]c2=O)cc1	9.2µM*	i	11.3%	11.0%	i	?
FC(F)(F)c1ccc2c(c1)nnn2C1CCN(Cc2nnnn2Cc2ccccc2)CC1	?	?	?	-25.4%	i	?
COc1ccccc1N1CCN(Cc2ccccc2F)CC1	-12.0%	i	7.0%	5.4%	i	-10.5%
C[C@@H]1O[C@@H](O[C@H]2C[C@@H](O)[C@]3(CO)[C@H]4[C@H](O)C[C@]5(C)[C@@H](C6COC(=O)C6)CC[C@]5(O)[C@@H]4CC[C@]3(O)C2)[C@H](O)[C@H](O)[C@H]1O (stereo not given in full)	?	1.64µM*	0.82µM*	1.84µM*	?	-9.1%
CC(C)C1C(=O)N2CCCC2[C@]2(O)O[C@@](NC(=O)[C@@H]3C=C4c5cccc6[nH]cc(c56)C[C@H]4N(C)C3)(C(C)C)C(=O)N12 (stereo not given in full)	?	.	.	.	.	9.44µM*
c1ccc2c(N3CCNCC3)nsc2c1	13µM*	i	?	-23.7%	i	10.3µM*
Cn1c(O)c(C=NCCN2CCNCC2)c(=O)[nH]c1=O	-9.3%	i	17.7%	24.9%	i	22.8%
COc1ccccc1N1C(=O)NC(=O)/C(=C/c2ccc([N+](=O)[O-])s2)C1=O	14.6µM*	i	?	-26.3%	i	8.2µM*
C[C@H](CO)N1C[C@H](C)[C@H](CN(C)C(=O)Oc2cccc3ccccc23)OCc2cnnn2CCCC1=O	-18.6%	i	-0.1%	-0.4%	i	-5.4%
CN(C)CCn1cnc2ccccc21	25.1%	i	9.3%	3.0%	i	4.9%
SMILES	TDP1 cell noCPT	KB-V1 MDR tox	HT1080 IDH1KD tx	HT1080NT lethal	KB-3-1 cytotox	DT40 TDP1 CPT
Cc1ccc(S(=O)(=O)N2Cc3cc(-c4ccccc4)ccc3-n3nncc3C2)cc1	?	i	-6.9%	-12.6%	i	?
O=C1NC(=O)N(c2ccccc2)C(=O)/C1=C/c1coc2ccc(O)cc2c1=O	14.6µM*	i	?	-24.8%	i	23.1µM*
O=C(O)Cc1cccnc1C(=O)O	-9.1%	.	.	.	.	1.2%
COc1cc2c(c(OC)c1OC)-c1ccc(OC)c(=O)cc1[C@H](NC(C)=O)CC2	0.0596µM*	.	.	.	.	0.0944µM*
CCS(=O)(=O)N1Cc2cc(C(=O)N(C)C)nc(-c3cccc(-c4ccc(F)cc4)c3)c2[C@H]1CCO	-14.1%	i	23.1µM*	-1.6%	i	-6.6%
O=c1c2ccccc2nc(Cc2cccc([N+](=O)[O-])c2)n1-c1ccc(O)cc1	?	i	-12.2%	4.4%	i	?
CCCc1nc2ccccc2c(=O)n1-c1cccc(OC)c1	?	i	-9.1%	-5.5%	i	18.4µM*
O=C(COc1ccc(Cl)cc1)N1CCN(C2CCCC2)CC1	-5.3%	i	13.4%	15.5%	i	16.6%
O=C(COC(=O)c1cccc(NC(=O)c2ccc(Br)cc2)c1)c1ccc(Br)cc1	?	i	.	.	i	?
N#CC(C#N)=Cc1cc(O)c(O)c(O)c1	15µM*	.	.	.	.	9.44µM*
COC(=O)N1CCC2(CCCN(C)C2)CC1	-20.2%	.	.	.	.	26.9%
COc1cccc(-n2c(/C=C/c3ccc(O)c(O)c3)nc3ccccc3c2=O)c1	?	?	-29.7%	-17.0%	i	17.5%
O=C1C=CC(=O)C2C1C1(Cl)C(Cl)=C(Cl)C2(Cl)C1(Cl)Cl (stereo not given)	?	i	-26.8%	-8.8%	i	?
CCN(CC)c1ccc2c(cc1=O)[C@@H](NC)CCc1cc(OC)c(OC)c(OC)c1-2	1.16µM*	6.51µM*	?	1.3µM*	0.92µM*	1.16µM*

From PubChem BioAssay
